Laboratory results taken from PubChem BioAssay (EPA / NIEHS).
Values joined by “and” are separate entries in the source; they are usually repeats but may differ in a detail not shown here. Equal entries are not always repeated. Inconclusive results are not listed. The source holds several records for some structures; these can differ, active in one and inactive in another. Active and inactive are the calls of the source. Rule for the calls, unless noted: active = hit-call score of the fitted dose curve at least 0.9, where 1 is the maximum; inactive = score below 0.9.

Experiments:
[1] = biological target: Nuclear respiratory factor 1 (Homo sapiens) (UniProt Q16656); test: ATG_NRF1_CIS: Attagene CIS-FACTORIAL HepG2 Assay for human Nuclear Respiratory Factor 1 (NRF1) Orphan Gene (AID 2282987); settings: HepG2 NRF1 cis-element reporter, Attagene multiplex; actives raise or lower the signal
Sequence of Nuclear respiratory factor 1 (Homo sapiens) (Q16656 whole entry, looked up): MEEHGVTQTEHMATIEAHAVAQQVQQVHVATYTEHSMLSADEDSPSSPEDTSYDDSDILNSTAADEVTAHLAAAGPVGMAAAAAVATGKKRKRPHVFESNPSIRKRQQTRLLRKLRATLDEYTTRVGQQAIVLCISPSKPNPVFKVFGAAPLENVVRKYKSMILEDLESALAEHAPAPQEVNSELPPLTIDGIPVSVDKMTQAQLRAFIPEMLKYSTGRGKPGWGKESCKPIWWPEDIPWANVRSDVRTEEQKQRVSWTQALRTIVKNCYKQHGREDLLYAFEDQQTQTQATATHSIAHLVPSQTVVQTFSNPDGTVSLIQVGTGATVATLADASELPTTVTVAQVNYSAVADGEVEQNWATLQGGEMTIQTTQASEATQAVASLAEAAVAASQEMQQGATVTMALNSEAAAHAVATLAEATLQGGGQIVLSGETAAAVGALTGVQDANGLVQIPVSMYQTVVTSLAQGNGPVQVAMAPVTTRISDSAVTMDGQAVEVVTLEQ
Method in brief: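 Endogenous NRF1-driven reporter transcription measured in transiently transfected human HepG2 liver cells. Readout: reporter mRNA by RT-PCR and capillary electrophoresis with fluorescence detection, 24 h post-dosing. Gain or loss of signal fitted relative to DMSO baseline.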

[2] = biological target: Myc proto-oncogene protein (Homo sapiens) (UniProt P01106); test: ATG_Myc_CIS: Attagene CIS-FACTORIAL HepG2 Assay for human Myelocytomatosis (Myc) Proto-Oncogene Transcription Factor (AID 2282990); settings: HepG2, Attagene cis-reporter transcription factor activity; actives raise or lower the signal
Sequence of Myc proto-oncogene protein (Homo sapiens) (P01106 whole entry, looked up): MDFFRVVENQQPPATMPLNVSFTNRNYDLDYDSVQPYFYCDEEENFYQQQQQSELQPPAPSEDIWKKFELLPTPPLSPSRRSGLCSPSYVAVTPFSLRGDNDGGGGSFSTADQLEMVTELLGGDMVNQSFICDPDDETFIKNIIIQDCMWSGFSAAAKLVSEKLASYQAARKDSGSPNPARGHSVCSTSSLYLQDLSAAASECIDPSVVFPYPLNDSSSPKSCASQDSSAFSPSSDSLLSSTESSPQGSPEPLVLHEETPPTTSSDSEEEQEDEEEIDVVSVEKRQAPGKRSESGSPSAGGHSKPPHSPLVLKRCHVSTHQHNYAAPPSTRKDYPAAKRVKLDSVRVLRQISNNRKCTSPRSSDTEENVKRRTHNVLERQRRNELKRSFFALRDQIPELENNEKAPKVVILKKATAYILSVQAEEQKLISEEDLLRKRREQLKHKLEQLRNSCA
Method in brief: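 HepG2 cells transiently transfected with multiple cis-promoter-driven reporter transcription units, so endogenous TF activity is read. After 24 h compound exposure, reporter mRNA was quantified by RT-PCR, 6-FAM labelling, HpaI digestion and capillary electrophoresis; bidirectional fit versus DMSO.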

[3] = ATG_NF_kB_CIS: Attagene CIS-FACTORIAL HepG2 Assay for human Nuclear Factor Kappa B (NF-kB) (AID 2282991); settings: HepG2 Attagene cis-factorial NF-kB reporter mRNA; actives raise or lower the signal
Method in brief: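 Read-out: reporter transcript levels quantified by RT-PCR plus capillary electrophoresis of 6-FAM-labelled, HpaI-cut fragments. Transfected HepG2 cells, 24 h compound exposure, endogenous NF-kB-driven cis element; gain or loss scored versus DMSO.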

[4] = ATG_NRF2_ARE_CIS: Attagene CIS-FACTORIAL HepG2 Assay for human Nuclear Factor Erythroid 2 Related Factor 2 (NFR2) response to Antioxidant Response Elements (ARE) (AID 2282992); settings: HepG2 Attagene ARE/NRF2 reporter, transcription factor activity; actives raise or lower the signal
Method in brief: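 Readout: reporter mRNA quantified by RT-PCR plus FAM-labelled primer extension, HpaI digestion and capillary electrophoresis, 24 h after dosing transfected HepG2 cells. Gain or loss of signal is fitted bidirectionally against DMSO baseline.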

[5] = ATG_Oct_MLP_CIS: Attagene CIS-FACTORIAL HepG2 Assay for human Octamer-Binding Transcription Factor (Oct) (AID 2282993); settings: HepG2 Attagene cis-factorial Oct reporter, mRNA; actives raise or lower the signal
Method in brief: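 After 24 h compound exposure, transfected HepG2 cells were lysed for total RNA; reporter-specific cDNA was PCR-amplified, fluorescently labelled and sized by capillary electrophoresis. Bidirectional curve fitting used DMSO as baseline.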

[6] = biological target: Cellular tumor antigen p53 (Homo sapiens) (UniProt P04637); test: ATG_p53_CIS: Attagene CIS-FACTORIAL HepG2 Assay for human p53 Transcription Factor (AID 2282994); settings: HepG2 p53 cis-element reporter, Attagene mRNA; actives raise or lower the signal
Sequence of Cellular tumor antigen p53 (Homo sapiens) (P04637 whole entry, looked up): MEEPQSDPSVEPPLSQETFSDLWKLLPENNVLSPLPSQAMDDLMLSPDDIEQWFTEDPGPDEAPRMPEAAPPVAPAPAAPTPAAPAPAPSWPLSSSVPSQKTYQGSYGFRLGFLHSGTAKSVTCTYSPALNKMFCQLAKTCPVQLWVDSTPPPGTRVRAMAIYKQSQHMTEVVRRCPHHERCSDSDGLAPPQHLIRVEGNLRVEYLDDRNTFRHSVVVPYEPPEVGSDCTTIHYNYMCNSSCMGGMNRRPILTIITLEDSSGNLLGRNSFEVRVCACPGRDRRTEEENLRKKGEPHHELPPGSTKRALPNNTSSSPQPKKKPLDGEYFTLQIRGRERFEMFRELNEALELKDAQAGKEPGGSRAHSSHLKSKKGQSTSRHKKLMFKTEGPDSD
Method in brief: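 Read-out: reporter mRNA by RT-PCR plus capillary electrophoresis with fluorescence detection. Human HepG2 liver cells carried transfected multi-reporter cis-element constructs, dosed 24 h. Gain or loss of signal fitted bidirectionally against DMSO control.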

[7] = biological target: human Peroxisome Proliferator-activated Receptor alpha (PPARa), PPARA (gene 5465) (UniProt Q07869); test: ATG_PPARa_TRANS: Attagene TRANS-FACTORIAL HepG2 Assay for human Peroxisome Proliferator-activated Receptor alpha (PPARa) (AID 2283001; active = hit-call score of the fitted dose curve at least 0.9, where 1 is the maximum)
Sequence of human Peroxisome Proliferator-activated Receptor alpha (PPARa), PPARA (gene 5465) (Q07869 whole entry, looked up): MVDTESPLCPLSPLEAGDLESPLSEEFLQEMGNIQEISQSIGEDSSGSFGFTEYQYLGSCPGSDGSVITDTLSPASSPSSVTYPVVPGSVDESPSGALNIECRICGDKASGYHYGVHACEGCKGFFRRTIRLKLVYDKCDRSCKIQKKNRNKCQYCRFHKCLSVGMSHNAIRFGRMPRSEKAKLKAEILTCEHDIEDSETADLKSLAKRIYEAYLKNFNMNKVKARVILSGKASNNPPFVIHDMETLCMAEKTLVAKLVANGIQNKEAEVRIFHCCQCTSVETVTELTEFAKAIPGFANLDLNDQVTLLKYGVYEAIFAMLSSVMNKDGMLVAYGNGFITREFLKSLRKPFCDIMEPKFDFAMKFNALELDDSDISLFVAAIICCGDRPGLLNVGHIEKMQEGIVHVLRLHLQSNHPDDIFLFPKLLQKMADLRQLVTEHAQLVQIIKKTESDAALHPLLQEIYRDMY
Method in brief: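 Cells (HepG2) are transfected with multiple reporter transcription units, exposed to chemical for 24 h, then total RNA is reverse-transcribed and amplified. Labelled products are quantified by capillary electrophoresis; induction is referenced to DMSO.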

[8] = biological target: human Retinoic Acid Receptor beta (RARb), RARB (gene 5915) (UniProt P10826); test: ATG_RARb_TRANS: Attagene TRANS-FACTORIAL HepG2 Assay for human Retinoic Acid Receptor beta (AID 2283004; active = hit-call score of the fitted dose curve at least 0.9, where 1 is the maximum)
Sequence of human Retinoic Acid Receptor beta (RARb), RARB (gene 5915) (P10826 whole entry, looked up, the tested form may be a part): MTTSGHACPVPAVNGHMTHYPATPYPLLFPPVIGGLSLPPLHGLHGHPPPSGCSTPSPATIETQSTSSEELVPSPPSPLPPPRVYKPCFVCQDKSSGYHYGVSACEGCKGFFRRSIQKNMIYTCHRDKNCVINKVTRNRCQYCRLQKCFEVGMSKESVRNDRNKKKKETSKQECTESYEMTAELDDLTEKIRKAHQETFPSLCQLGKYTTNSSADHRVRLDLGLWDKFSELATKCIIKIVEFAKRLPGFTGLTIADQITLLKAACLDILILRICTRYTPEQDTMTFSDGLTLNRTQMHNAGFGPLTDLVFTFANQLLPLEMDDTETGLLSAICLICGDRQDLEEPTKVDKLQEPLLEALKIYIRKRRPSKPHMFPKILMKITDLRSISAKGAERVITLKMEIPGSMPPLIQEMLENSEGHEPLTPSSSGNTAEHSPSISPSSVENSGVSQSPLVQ
Method in brief: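 Readout is reporter mRNA induction: RNA reverse-transcribed, PCR-amplified, FAM-labelled, HpaI-cut and resolved by capillary electrophoresis. Transiently transfected HepG2 cells carrying exogenous NR–Gal4 chimeras were dosed for 24 h; activity fitted upward relative to DMSO.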

[9] = biological target: Retinoic acid receptor alpha (Homo sapiens) (UniProt P10276); test: ATG_RARa_TRANS: Attagene TRANS-FACTORIAL HepG2 Assay for human Retinoic Acid Receptor alpha (RARa) (AID 2283005; active = hit-call score of the fitted dose curve at least 0.9, where 1 is the maximum;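 for AC50: potency for increased reporter signal meaning RARa activation over DMSO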)
Sequence of Retinoic acid receptor alpha (Homo sapiens) (P10276 whole entry, looked up, the tested form may be a part): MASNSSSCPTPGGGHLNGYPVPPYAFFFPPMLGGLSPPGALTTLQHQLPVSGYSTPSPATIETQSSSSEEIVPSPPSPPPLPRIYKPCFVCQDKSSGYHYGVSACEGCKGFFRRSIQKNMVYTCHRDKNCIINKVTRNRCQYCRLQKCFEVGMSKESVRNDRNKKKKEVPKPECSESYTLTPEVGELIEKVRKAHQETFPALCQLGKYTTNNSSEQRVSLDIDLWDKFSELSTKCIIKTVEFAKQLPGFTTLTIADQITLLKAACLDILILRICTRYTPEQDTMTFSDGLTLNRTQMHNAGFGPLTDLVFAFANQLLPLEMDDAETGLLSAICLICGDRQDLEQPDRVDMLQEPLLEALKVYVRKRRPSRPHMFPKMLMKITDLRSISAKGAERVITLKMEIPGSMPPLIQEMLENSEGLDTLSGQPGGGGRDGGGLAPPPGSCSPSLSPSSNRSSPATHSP
Method in brief: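 HepG2 cells transiently transfected with multiple reporter units expressing chimeric RARα-GAL4 fusion, with GAL4-UAS-driven reporters. After 24 h compound exposure, reporter mRNA induction quantified by RT-PCR and capillary electrophoresis with fluorescent labeling; gain-of-signal fitted relative to DMSO control.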

[10] = biological target: Peroxisome proliferator-activated receptor gamma (Homo sapiens) (UniProt P37231); test: ATG_PPARg_TRANS: Attagene TRANS-FACTORIAL HepG2 Assay for human Peroxisome Proliferator-activated Receptor-gamma (PPARg) (AID 2283007; active = hit-call score of the fitted dose curve at least 0.9, where 1 is the maximum)
Sequence of Peroxisome proliferator-activated receptor gamma (Homo sapiens) (P37231 whole entry, looked up, the tested form may be a part): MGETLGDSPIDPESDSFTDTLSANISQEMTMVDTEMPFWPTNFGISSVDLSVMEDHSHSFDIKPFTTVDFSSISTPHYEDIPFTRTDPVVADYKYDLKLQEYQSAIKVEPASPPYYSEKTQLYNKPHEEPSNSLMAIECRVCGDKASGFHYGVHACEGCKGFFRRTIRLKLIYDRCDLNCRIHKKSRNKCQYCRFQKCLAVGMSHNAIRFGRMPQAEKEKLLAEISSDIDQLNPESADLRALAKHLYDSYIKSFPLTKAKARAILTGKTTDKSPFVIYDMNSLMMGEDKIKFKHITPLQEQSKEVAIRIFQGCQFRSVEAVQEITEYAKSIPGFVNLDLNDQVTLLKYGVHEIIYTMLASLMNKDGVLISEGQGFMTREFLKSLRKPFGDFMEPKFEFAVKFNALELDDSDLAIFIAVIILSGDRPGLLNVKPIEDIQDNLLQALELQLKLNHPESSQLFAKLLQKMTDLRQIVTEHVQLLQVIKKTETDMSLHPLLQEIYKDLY
Method in brief: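 Read-out: reporter mRNA induction, detected by fluorescence after RT-PCR and capillary electrophoresis. Transiently transfected human HepG2 liver cells carrying a chimeric NR-Gal4 construct were dosed for 24 h; activity was fitted upward relative to DMSO.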

[11] = biological target: Nuclear receptor subfamily 1 group I member 2 (Homo sapiens) (UniProt O75469); test: ATG_PXR_TRANS: Attagene TRANS-FACTORIAL HepG2 Assay for human Pregnane X Receptor (PXR) (AID 2283008; active = hit-call score of the fitted dose curve at least 0.9, where 1 is the maximum)
Sequence of Nuclear receptor subfamily 1 group I member 2 (Homo sapiens) (O75469 whole entry, looked up, the tested form may be a part): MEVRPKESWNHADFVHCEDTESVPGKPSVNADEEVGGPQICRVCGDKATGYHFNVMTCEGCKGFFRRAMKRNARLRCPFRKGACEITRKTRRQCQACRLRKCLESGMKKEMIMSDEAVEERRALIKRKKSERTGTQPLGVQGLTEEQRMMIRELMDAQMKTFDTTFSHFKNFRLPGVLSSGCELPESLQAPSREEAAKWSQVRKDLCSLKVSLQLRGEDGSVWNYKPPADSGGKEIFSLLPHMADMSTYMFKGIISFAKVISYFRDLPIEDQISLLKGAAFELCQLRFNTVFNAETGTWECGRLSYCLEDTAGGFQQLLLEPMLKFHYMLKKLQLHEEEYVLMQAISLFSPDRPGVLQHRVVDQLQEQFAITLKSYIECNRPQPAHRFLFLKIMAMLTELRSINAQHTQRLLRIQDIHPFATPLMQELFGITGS
Method in brief: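 Trans-factorial format: exogenous NR-Gal4 fusion activity, not endogenous factor, in transfected human HepG2 liver cells. After 24 h dosing, RNA isolated, reverse-transcribed, amplified and resolved by capillary electrophoresis; induction scored versus DMSO.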

[12] = biological target: human Retinoic Acid Receptor gamma (RARg), RARG (gene 5916) (UniProt P13631); test: ATG_RARg_TRANS: Attagene TRANS-FACTORIAL HepG2 Assay for human Retinoic Acid Receptor gamma (RARg) (AID 2283009; active = hit-call score of the fitted dose curve at least 0.9, where 1 is the maximum)
Sequence of human Retinoic Acid Receptor gamma (RARg), RARG (gene 5916) (P13631 whole entry, looked up, the tested form may be a part): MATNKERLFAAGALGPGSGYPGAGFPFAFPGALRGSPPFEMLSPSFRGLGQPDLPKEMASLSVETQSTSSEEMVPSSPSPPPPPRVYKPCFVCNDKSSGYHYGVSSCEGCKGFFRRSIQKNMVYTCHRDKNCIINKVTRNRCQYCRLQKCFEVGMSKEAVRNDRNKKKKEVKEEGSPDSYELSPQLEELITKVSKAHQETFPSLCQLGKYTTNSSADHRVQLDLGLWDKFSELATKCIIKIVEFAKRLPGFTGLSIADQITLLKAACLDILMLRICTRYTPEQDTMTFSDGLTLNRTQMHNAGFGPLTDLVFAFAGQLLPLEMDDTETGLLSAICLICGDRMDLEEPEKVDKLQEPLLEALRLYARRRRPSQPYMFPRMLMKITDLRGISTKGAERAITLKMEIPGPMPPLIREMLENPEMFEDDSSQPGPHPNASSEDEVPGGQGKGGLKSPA
Method in brief: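 TRANS format measured activity of exogenous NR-GAL4 fusion (RARg) in transfected HepG2 liver cells after 24 h dosing. Induced reporter RNA was detected by RT-PCR/capillary electrophoresis fluorescence, analysed in the positive direction against DMSO.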

[13] = BSK_3C_TissueFactor: BioMAP Diversity Plus: 3C Assay for Tissue Factor Biomarker Activity (AID 2282997); settings: BioMAP 3C HUVEC, tissue factor biomarker readout; actives raise or lower the signal
Method in brief: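 HUVEC, 3C system, 24 h post-dose; Tissue Factor by ELISA; bidirectional fit vs DMSO baseline.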

[14] = BSK_3C_uPAR: BioMAP Diversity Plus: 3C Assay for Urokinase-type plasminogen activator receptor (uPAR) Biomarker Activity (AID 2282998); settings: BioMAP 3C HUVEC, uPAR biomarker ELISA; actives raise or lower the signal
Method in brief: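 Values derive from bidirectional curve fitting relative to DMSO, which served as baseline of activity. uPAR was measured by ELISA in human umbilical vein endothelial primary cultures 24 h after compound addition.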

[15] = BSK_3C_VCAM1: BioMAP Diversity Plus: 3C Assay for Vascular cell adhesion molecule 1 (VCAM1) Biomarker Activity (AID 2282999); settings: BioMAP 3C HUVEC, VCAM1 ELISA, cytokine-stimulated; actives raise or lower the signal
Method in brief: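 Vascular primary endothelium (human umbilical vein) was exposed to chemicals and assayed 24 h later. VCAM-1 levels came from ELISA, with DMSO serving as baseline for bidirectional fitting.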

[16] = BSK_4H_Eotaxin3: BioMAP Diversity Plus: 4H Assay for Eotaxin 3 Biomarker Activity (AID 2283000); settings: primary human endothelial cells (HUVEC); actives raise or lower the signal
Method in brief: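 Readout is Eotaxin-3 (CCL26) level by ELISA in primary human umbilical vein endothelial cells harvested 24 h after chemical exposure; activity fitted in both directions against DMSO control.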

[17] = read-out: Intercellular Adhesion Molecule 1 (ICAM1), ICAM1 (gene 3383); test: BSK_3C_ICAM1: BioMAP Diversity Plus: 3C Assay for Intercellular Adhesion Molecule 1 (ICAM1) Biomarker Activity (AID 2283003); settings: primary human endothelial cells (HUVEC); actives raise or lower the signal
Method in brief: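 Chemicals are dosed onto primary human umbilical vein endothelium (3C system). After 24 h, ICAM-1 is measured by ELISA, and responses are fitted bidirectionally relative to DMSO.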

[18] = BSK_3C_Proliferation: Cell Proliferation Assessment in the BioMAP Diversity Plus: 3C Assay (AID 2283006); settings: primary human endothelial cells (HUVEC);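 for AC50: potency may reflect either rise or fall in cell number versus DMSO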
Method in brief: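 Cells (human umbilical vein endothelial, sub-confluent) receive test chemical; after 48 h they are fixed in 10% trichloroacetic acid, stained with 0.1% SRB and read at 560 nm. Activity is referenced to DMSO, fitting increases and decreases.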

[19] = biological target: human Peroxisome Proliferator-activated Receptor delta (PPARd), PPARD (gene 5467) (UniProt Q03181); test: ATG_PPARd_TRANS: Attagene TRANS-FACTORIAL HepG2 Assay for human Peroxisome Proliferator-activated Receptor delta (PPARd) (AID 2283002; active = hit-call score of the fitted dose curve at least 0.9, where 1 is the maximum)
Sequence of human Peroxisome Proliferator-activated Receptor delta (PPARd), PPARD (gene 5467) (Q03181 whole entry, looked up, the tested form may be a part): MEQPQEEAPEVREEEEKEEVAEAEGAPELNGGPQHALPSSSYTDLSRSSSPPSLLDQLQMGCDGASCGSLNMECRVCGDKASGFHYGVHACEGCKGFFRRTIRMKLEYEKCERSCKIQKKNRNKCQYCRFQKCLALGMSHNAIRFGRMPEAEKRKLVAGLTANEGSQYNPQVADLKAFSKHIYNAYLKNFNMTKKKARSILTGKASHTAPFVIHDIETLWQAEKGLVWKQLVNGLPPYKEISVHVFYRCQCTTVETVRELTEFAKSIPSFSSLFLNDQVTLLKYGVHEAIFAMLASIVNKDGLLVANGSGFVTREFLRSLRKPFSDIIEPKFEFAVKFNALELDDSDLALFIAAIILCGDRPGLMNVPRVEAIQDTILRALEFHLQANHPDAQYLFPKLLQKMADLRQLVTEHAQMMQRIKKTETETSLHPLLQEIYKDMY
Method in brief: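 HepG2 cells transiently transfected with multiplexed GAL4-UAS reporter units and exogenous chimeric NR-Gal4 proteins; 24 h compound exposure. Reporter mRNA measured by RT-PCR, 6-FAM labelling, HpaI digestion and capillary electrophoresis; gain of signal versus DMSO.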

[20] = ATG_NFI_CIS: Attagene CIS-FACTORIAL HepG2 Assay for human Nuclear Factor I (NFI) (AID 2282989); settings: HepG2 cis-regulatory reporter, NFI response element transcription; actives raise or lower the signal
Method in brief: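 Multiplexed cis-reporter system in human HepG2 cells reports native TF activity as reporter mRNA induction 24 h post-dose. Fragments labelled with 6-FAM, HpaI-digested and resolved by capillary electrophoresis; activity fitted both directions versus DMSO.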

Measured: AC50

CC/C=C\CCOC(=O)c1ccccc1
not listed: [13] | [14] | [15] | [16] | [17] | [18] | [19] | [20]
inactive: all other assays above

CC(=O)Nc1ccc(N=Nc2cc(C)ccc2O)cc1
active: [1] 27.1 µM | [4] 1.42 µM | [15] 2.69 µM | [16] 20 µM | [18] 4.08 µM | [10] 32.3 µM | [11] 14.1 µM
not listed: [8] | [9] | [19] | [20]
inactive: all other assays above

O=C(O)C(F)(F)C(F)(F)C(F)(F)C(F)(F)C(F)(F)C(F)(F)C(F)(F)C(F)(F)C(F)(F)C(F)(F)C(F)(F)C(F)(F)F
active: [6] 143 µM | [16] 9.18 µM | [18] 20.6 µM and 6.79 µM
inactive: [1] | [2] | [3] | [4] | [13] | [14] | [15] | [16] | [7] | [19] | [17] | [8] | [9] | [10] | [11] | [12]

C(=C(c1ccccc1)c1ccccc1)c1ccccc1
inactive: [1] | [2] | [3] | [19] | [10] | [12]
active: [4] 25.2 µM | [11] 7.71 µM

O=C(O)C=C(C(F)(F)F)C(F)(F)F
active: [3] 68.2 µM | [4] 1.89 µM and 3.02 µM | [15] 22.4 µM and 8.91 µM | [18] 27 µM
inactive: [20] | [2] | [3] | [5] | [6] | [13] | [14] | [16] | [7] | [19] | [17] | [18] | [10] | [11] | [12]

FC(F)(F)C(F)(F)C(F)(F)C(F)(F)C(F)(F)C(F)(F)CC1CO1 (stereo not drawn)
not listed: [5] | [6] | [19]
inactive: all other assays above

CCCCCCS
inactive: [1] | [20] | [2] | [3] | [4] | [7] | [19] | [9] | [10] | [11] | [12]

Nc1cc(Cl)c(N)c(Cl)c1
active: [4] 9.89 µM | [8] 26.5 µM | [9] 43 µM | [10] 38.7 µM | [11] 19.8 µM
inactive: [1] | [2] | [5] | [6] | [7] | [12]
